Among all 330,000 compounds or so, about 1,900 (0.58%) were called active. About 4% were inconclusive and are not listed. The list is a sample of the results. Results with a measured potency or affinity are listed apart. A number with no mark means an inactive call. No stated cut-off is given here; in the data, inconclusive means inhibition above about 70% without an active follow-up result; inactive means below that.
Experiment: M. tuberculosis growth inhibition, HTS (AID 449762);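 further: bacterial growth assessed after seven days of incubation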
Conditions: M. tuberculosis H37Rv growth inhibition, 7H9 media; at 25 µM; hits give high values

With COc1ccc(OC)c(S(=O)(=O)N2CCN(C(=O)CCc3ccccc3)CC2)c1 as the molecule, how does the inhibition read?
The inhibition was -9.07%.

For Cc1cccc(C(=O)O/N=C2/CC3CCC2(C)C3(C)C)c1 (stereo unspecified), which inhibition is on record?
The inhibition was 5.89%.

For CC12CCC(C/C1=N\N=C1\NC(=O)/C(=C\c3cccc(Br)c3)S1)C2(C)C (stereo unspecified), which inhibition is on record?
The inhibition was 21.6%.

With COc1ccc(CC(=O)O/N=C(\N)Cc2ccc(OC)c(OC)c2)cc1 as the molecule, how does the inhibition read?
Its inhibition is 2.93%.

Which inhibition does the source give for O=C1c2ccccc2CN1C(CO)Cc1ccccc1 (stereo unspecified) here?
Its inhibition is -7.4%.

For COCCNC(=S)N/N=C(\C)CCc1ccc2c(c1)OCO2, which inhibition is on record?
Its inhibition is 8.49%.

For C/C(CCc1ccc2c(c1)OCO2)=N\NC(=O)c1ccccc1, which inhibition is on record?
The inhibition was 1.21%.

With O=C(N/N=C/c1ccccc1OC(=O)N1CCOCC1)c1cccs1 as the molecule, how does the inhibition read?
Its inhibition is 25.5%.

For COc1ccc(NS(=O)(=O)c2cccc(C(=O)Nc3cccc(C(=O)O)c3)c2)cc1, which inhibition is on record?
The inhibition was -7.77%.

With CCOc1cc(/C=N/NC(=O)COc2ccc(C)cc2)ccc1OC(=O)c1cccs1 as the molecule, how does the inhibition read?
Its inhibition is 8.62%.

Which inhibition does the source give for COc1cc(/C=N/NC(=O)COc2ccccc2C)ccc1OC(=O)c1cccs1 here?
The inhibition was -7.68%.

For COC(=O)c1cc(S(=O)(=O)Nc2nn(C)c3ccccc23)oc1C, which inhibition is on record?
The inhibition was 1.72%.

For COCCN(C(=O)COC(=O)CSc1ccc2ccccc2c1)c1c(N)n(Cc2ccccc2)c(=O)[nH]c1=O, which inhibition is on record?
Its inhibition is 0.46%.

Which inhibition does the source give for C=CCNC(=O)c1onc(CSc2ccncc2)c1C(=O)NCC=C here?
Its inhibition is -11.3%.

For Cc1ccc(S(=O)(=O)n2nc(C)c(S(=O)(=O)N3CCOCC3)c2C)cc1, which inhibition is on record?
Its inhibition is -4.96%.

With Cc1ccc(-c2cc(C(F)(F)F)n3ncc(C(=O)N4CCCCC4c4cccnc4)c3n2)cc1 (stereo unspecified) as the molecule, how does the inhibition read?
The inhibition was -0.42%.

For O=C(c1cnn2c(C(F)(F)F)cc(-c3ccccc3)nc12)N1CCCCC1c1cccnc1 (stereo unspecified), which inhibition is on record?
Its inhibition is 61.7%.

With CC(C)N(C(=O)[C@H]1CC(CC(=O)NCC23CC4CC(CC(C4)C2)C3)C(=O)N2CCc3c([nH]c4ccccc34)[C@]12C)C(C)C (stereo partly specified) as the molecule, how does the inhibition read?
The inhibition was 69.1%.

For C[C@]12c3[nH]c4ccccc4c3CCN1C(=O)C(CC(=O)NCC13CC4CC(CC(C4)C1)C3)C[C@@H]2C(=O)N1CCCCC1 (stereo partly specified), which inhibition is on record?
The inhibition was 21.5%.

Which inhibition does the source give for COc1cc([N+](=O)[O-])ccc1NC(=O)NCc1ccco1 here?
Its inhibition is -4.54%.

For COc1ccccc1CNC(=O)c1c(-c2ccccc2)nn(-c2ccccc2)c1C, which inhibition is on record?
Its inhibition is 6.07%.

For CC(=O)c1c(N2CCOCC2)[nH]c(-c2ccccc2)nc1=S, which inhibition is on record?
The inhibition was 43.5%.

Which inhibition does the source give for CC(=O)c1c(N2CCN(Cc3ccccc3)CC2)[nH]c(-c2ccccc2)nc1=S here?
The inhibition was -2.96%.

For CC(C)[C@H](NC(=O)[C@@H]1Cc2ccccc2CN1C(=O)OC(C)(C)C)C(=O)NCc1ccco1, which inhibition is on record?
Its inhibition is 2.19%.

For COc1ccc([N+](=O)[O-])cc1NS(=O)(=O)c1cccc(C(=O)OC2CCOC2=O)c1 (stereo unspecified), which inhibition is on record?
Its inhibition is -6.35%.

Which inhibition does the source give for O=C(NCCc1csc(-c2cccnc2)n1)c1ccccc1 here?
The inhibition was -11.6%.

Which inhibition does the source give for O=C1CN(C(=O)OCc2ccccc2)c2ccccc2N1 here?
Its inhibition is -1.7%.

For CN(c1ccccc1)S(=O)(=O)c1ccc(Cl)c(C(=O)NCc2ccccc2CN2CCCC2)c1, which inhibition is on record?
The inhibition was -5.7%.

For O=C(NCc1ccccc1CN1CCCC1)c1cccc(S(=O)(=O)N2CCCC2)c1, which inhibition is on record?
The inhibition was -11.2%.

Which inhibition does the source give for CC1CCCCC1NC(=O)c1cc(=O)[nH]c2ccccc12 (stereo unspecified) here?
Its inhibition is -4.11%.

With CC1CCCCC1NC(=O)c1ccc2c(c1)OCCO2 (stereo unspecified) as the molecule, how does the inhibition read?
The inhibition was 8.58%.

With Cc1ccc(C(OC(=O)c2ccco2)C(=O)NCc2cccs2)cc1 (stereo unspecified) as the molecule, how does the inhibition read?
The inhibition was 3.55%.

Which inhibition does the source give for O=C(O)c1cccc(NC(=S)NC(=O)c2ccc(-c3ccc(Cl)cc3)o2)c1 here?
Its inhibition is 1.13%.

For Cc1cc2ncn(C(=O)c3ccc4c(c3)OCO4)c2cc1C, which inhibition is on record?
The inhibition was 6.27%.

With Cc1cccc(C(=O)Nc2ccc(S(=O)(=O)N3CCOCC3)cc2)c1[N+](=O)[O-] as the molecule, how does the inhibition read?
Its inhibition is 6.13%.

Which inhibition does the source give for COc1cccc2sc(Nc3nnc(-c4ccccc4Cl)o3)nc12 here?
Its inhibition is 46.2%.

Which inhibition does the source give for COc1ccccc1-c1nnc(Nc2nc3c(OC)cccc3s2)o1 here?
Its inhibition is 6.89%.

For COc1cccc(CN2CCN(Cc3cc4ccccc4o3)CC2CCO)c1 (stereo unspecified), which inhibition is on record?
Its inhibition is -6.38%.

For CC(C)OCCCn1c(-c2ccc(Br)cc2)c[nH]c1=S, which inhibition is on record?
The inhibition was 8.53%.

Which inhibition does the source give for COc1ccc(OC)c(-n2c(-c3cccc(O)c3)n[nH]c2=S)c1 here?
The inhibition was 2.31%.

For CCN(CC)C(=O)c1ccc(Oc2ccc([N+](=O)[O-])cc2Cl)cc1, which inhibition is on record?
The inhibition was 4.15%.

For CCN(CC)C(=O)c1cc2cc([N+](=O)[O-])ccc2s1, which inhibition is on record?
The inhibition was 6.23%.

Which inhibition does the source give for O=C(COc1ccc(Br)cc1)N1CCc2ccccc2C1 here?
Its inhibition is 1.78%.

For CC(C)C(NC(=O)c1c(F)cccc1F)C(=O)N1CCN(c2ccccc2F)CC1 (stereo unspecified), which inhibition is on record?
Its inhibition is 5.13%.

Which inhibition does the source give for O=C(/C(=N\Nc1ccc(Br)cc1)Sc1nnnn1-c1ccccc1)c1ccccc1 here?
The inhibition was 2.41%.

With O=C(O)c1ccc(N=N/C(=N\Nc2ccc(C(=O)O)cc2)c2ccccc2)cc1 as the molecule, how does the inhibition read?
Its inhibition is 11.8%.

Source: PubChem BioAssay AID449762 (Southern Research Specialized Biocontainment Screening …, 2010)
